Measurements reported in PubChem BioAssay (Tox21).
Records with an inconclusive call do not appear. A call without a number means that no potency is given here. Calls of active or inactive are those of the source. Calls come from the whole dose curve; as a rule, active = well fitted inhibition curve with a large enough effect in the signal ratio in the repeat runs (not every such curve was filed as active); inconclusive = weak or mixed curves, or effect the other way; inactive = no such curve, though single readings can be large or run the other way; the % refers to the signal ratio.

Molecular target: Glucocorticoid receptor (Homo sapiens) (UniProt P04150)
Sequence (P04150 whole entry, looked up): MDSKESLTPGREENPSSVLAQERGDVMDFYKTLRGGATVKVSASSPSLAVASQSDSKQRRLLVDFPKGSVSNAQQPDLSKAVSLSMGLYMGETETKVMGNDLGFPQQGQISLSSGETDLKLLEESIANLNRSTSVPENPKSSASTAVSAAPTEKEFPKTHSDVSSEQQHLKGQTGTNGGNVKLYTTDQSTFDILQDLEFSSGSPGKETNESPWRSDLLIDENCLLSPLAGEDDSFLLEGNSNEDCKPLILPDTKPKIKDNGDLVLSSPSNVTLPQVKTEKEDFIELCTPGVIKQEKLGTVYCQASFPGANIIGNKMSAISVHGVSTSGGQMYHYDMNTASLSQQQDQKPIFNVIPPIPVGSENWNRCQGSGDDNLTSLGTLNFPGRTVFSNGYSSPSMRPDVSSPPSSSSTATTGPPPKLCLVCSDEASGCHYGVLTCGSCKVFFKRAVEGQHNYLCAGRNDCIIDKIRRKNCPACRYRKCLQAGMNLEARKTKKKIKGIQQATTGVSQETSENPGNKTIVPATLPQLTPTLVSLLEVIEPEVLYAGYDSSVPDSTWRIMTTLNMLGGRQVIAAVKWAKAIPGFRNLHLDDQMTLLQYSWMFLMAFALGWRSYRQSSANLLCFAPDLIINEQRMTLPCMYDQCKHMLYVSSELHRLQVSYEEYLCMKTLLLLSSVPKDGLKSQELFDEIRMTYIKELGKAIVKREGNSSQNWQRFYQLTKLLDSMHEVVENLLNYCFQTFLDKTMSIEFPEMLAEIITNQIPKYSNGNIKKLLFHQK
Test: qHTS assay to identify small molecule antagonists of the glucocorticoid receptor (GR) signaling pathway (AID 720692)
Conditions: GR-bla HeLa, beta-lactamase FRET ratio, dexamethasone-stimulated, 18 h; series mostly up to 58.5 µM
Description: U.S. Tox21 Program National Center for Advancing Translational Sciences [NCATS] NIH Chemical Genomics Center [NCGC] U.S. Environmental Protection Agency [EPA] National Institutes of Environmental Health Sciences [NIEHS] National Toxicology Program [NTP] U.S. Food and Drug Administration [FDA] Tox21 Assay Overview: The Glucocorticoid receptor (GR) is one of the members of the nuclear receptor family of ligand-dependent transcription factors. GR plays a critical role in carbohydrate, protein and lipid metabolisms and programmed cell death. CellSensor GR-bla HeLa cell line (Invitrogen) contains a beta-lactamase reporter gene under the control of the glucocorticoid response element stably integrated into HeLa cells, a cervical cancer cell line that expresses glucocorticoid receptor. The activation of the reporter gene under culture conditions can be detected by fluorescence intensity. This cell line has been used to screen the Tox21 10K compound library and to identify the compounds that inhibit the GR signaling.
Tox21 Assay Protocol Summary: The GR-bla HeLa cells were dispensed at 1500 cells/5 ul/well in 1536-well black wall/clear bottom plates using a Multidrop Combi (ThermoFisher Scientific, Waltham, MA) dispenser. After the assay plates were incubated at a 37 C/5% CO2 incubator for 4 hours, 23 nL of compounds dissolved in DMSO, positive controls or DMSO only was transferred to the assay plate by a pintool station (Kalypsys, San Diego, CA), followed by addition of 1 uL of dexamethasone (5 nM, final concentration in the well). The plates were incubated at 37 C for 18 hours. After 1 uL of LiveBLAzerTM B/G FRET substrate was added using a Flying Reagent Dispenser (Aurora Discovery, San Diego, CA), the plates were incubated at room temperature for 2 hours, and fluorescence intensity was measured by an Envision plate reader (PerkinElmer, Shelton, CT).
Potency is the fitted concentration of half-maximal effect.

Row | SMILES | Potency
1 | C[Si](C)O[Si](C)(C)O[Si](C)(C)O[Si](C)C | inactive
2 | Cc1cc(NC(=O)C(=O)O)cc(C)c1Oc1ccc(O)c2c1CCC2 | inactive
3 | CCOc1cc(OCC)c(C(=O)CCC(=O)O)cc1OCC | inactive
4 | NCCCOCCOCCOCCCN | inactive
5 | Cc1occc1S | inactive
6 | O=C(CC(=O)c1ccccc1)c1ccccc1 | inactive
7 | C=CC(=O)OCC(C)OCC(C)OCC(C)OC(=O)C=C (stereo not given) | 43.6 µM (active)
8 | CC1=CC(=O)/C(=C(/C)O)C(=O)O1 | inactive
9 | CCN(CCO)CCCC(C)Nc1ccnc2cc(Cl)ccc12 (stereo not given) | inactive
10 | CC(C)(C)C1CCCCC1O (stereo not given) | inactive
11 | O=C(O)Cc1sc(-c2ccccc2)nc1-c1ccc(Cl)cc1 | inactive
12 | CC(CN)CCCN (stereo not given) | inactive
13 | Cn1c(NCCN(CCO)CCCc2ccc([N+](=O)[O-])cc2)cc(=O)n(C)c1=O | inactive
14 | C=CC(=O)OCCOC(=O)CCC(=O)O | inactive
15 | CCCCOc1ccc(CC(=O)NO)cc1 | inactive
16 | CC(O)C1CCCCC1 (stereo not given) | inactive
17 | CCN(CC)CCc1nc(-c2ccccc2)no1 | inactive
18 | CC(C)(C)c1cc(CO)cc(C(C)(C)C)c1O | 44.5 µM (active)
19 | CC(=O)OCCc1ccccc1 | inactive
20 | N=C(N=C(N)N)N1CCOCC1 | inactive

Row | SMILES | Potency
21 | CCN(CC)CCOC(=O)C1(c2ccccc2)CCCC1 | inactive
22 | CC(=O)c1ccc2c(c1)[C@H](NC(=O)c1ccc(F)cc1)[C@@H](O)C(C)(C)O2 | inactive
23 | Cc1ccc(C(C)c2ccc(C)c(C)c2)cc1C | inactive
24 | CCCCCCCCCO | inactive
25 | c1ccc(OCc2ccc(CCCN3CCOCC3)cc2)cc1 | inactive
26 | CCCCC(CC)COCCCN (stereo not given) | inactive
27 | COc1ccc(OC)c(OC)c1 | inactive
28 | C=CC(C)(CCC=C(C)C)OC(=O)c1ccccc1 (stereo not given) | inactive
29 | CC(=O)N(O)CCCCCNC(=O)CCC(=O)N(O)CCCCCNC(=O)CCC(=O)N(O)CCCCCN | inactive
30 | CC(C(=O)O)c1ccc(-c2ccccc2)c(F)c1 (stereo not given) | inactive
31 | CC(=O)NCCCS(=O)(=O)O | inactive
32 | CN(C)C/C=C(/c1ccc(Br)cc1)c1cccnc1 | inactive
33 | CCCCOc1cc(C(=O)OCCN(CC)CC)ccc1N | inactive
34 | Cc1ccccn1 | inactive
35 | COC(=O)C(C)=O | inactive
36 | O=S1(=O)c2cccc3cccc(c23)N1CCCN1CCN(c2ccc(F)cc2)CC1 | inactive
37 | CC(Cc1cccc(C(F)(F)F)c1)NCCOC(=O)c1ccccc1 (stereo not given) | inactive
38 | COC(Cc1ccccc1)OC | inactive
39 | COc1ccccc1OC(=O)Oc1ccccc1OC | inactive
40 | CCN(CC)CCNC(C(=O)OCCC(C)C)c1ccccc1 (stereo not given) | inactive
